# Experimental data published in the antibiotic and cytotoxicity screens of Wong et al. (2023).
# In all, about 39,000 compounds went through this assay and about 3,300 (8.5%) were called active. This excerpt belongs to a sample that is enriched for actives.
# Test system: HepG2
# Test: cytotoxicity call (relative viability < 0.9)
# Conditions: 10 µM
row,Structure (SMILES),cytotoxicity call
1,C[C@@H]1CCCCO[C@H](CN(C)C(=O)NC2CCCCC2)[C@@H](C)CN([C@H](C)CO)C(=O)c2cc(NC(=O)Cc3ccccc3)ccc2O1,inactive
2,C[C@@H]1CCCCO[C@@H](CN(C)Cc2ccc3c(c2)OCO3)[C@@H](C)CN([C@H](C)CO)C(=O)c2cc(NS(=O)(=O)c3ccc(F)cc3)ccc2O1,active
3,Cc1ccc(S(=O)(=O)Nc2ccc3c(c2)C(=O)N([C@@H](C)CO)C[C@@H](C)[C@@H](CN(C)Cc2ccc(Oc4ccccc4)cc2)O3)cc1,active
4,COc1ccc(S(=O)(=O)N(C)C[C@H]2Oc3c(NC(=O)NC(C)C)cccc3C(=O)N([C@H](C)CO)C[C@@H]2C)cc1,inactive
5,COC[C@H]1C[C@@H](c2nc(-c3ccc4c(c3)COc3cc5c(ccc6[nH]c([C@@H]7CC[C@H](C)N7C(=O)[C@@H](NC(=O)OC)C(C)C)nc65)cc3-4)c[nH]2)N(C(=O)[C@H](NC(=O)OC)c2ccccc2)C1,inactive
6,C[C@H](CO)N1C[C@H](C)[C@@H](CN(C)C(=O)C2CCC2)Oc2cc(C#Cc3ccncc3)ccc2S1(=O)=O,active
7,C[C@@H]1CCCCO[C@H](CN(C)C(=O)Nc2cccc3ccccc23)[C@@H](C)CN([C@H](C)CO)C(=O)c2cc(NC(=O)CCC(F)(F)F)ccc2O1,inactive
8,O=C(O)CCCN1C(=O)CSC1=S,inactive
9,C[C@H](CO)N1C[C@H](C)[C@@H](CN(C)Cc2ccc(C(=O)Nc3ccccc3N)cc2)Oc2ccc(NC(=O)Nc3ccccc3)cc2CC1=O,inactive
10,C[C@@]1(c2ccc3c(c2)OCCO3)NC(=O)NC1=O,inactive
11,CCCN(C)C[C@@H]1OCCCC[C@H](C)Oc2ccc(NC(=O)Nc3ccc(F)cc3)cc2C(=O)N([C@H](C)CO)C[C@@H]1C,inactive
12,COc1ccc([C@@H]([C@H](Cc2ccccc2)OC(C)=O)N2C[C@H](CC(=O)N(C)C)[C@@H]3[C@H]([C@@H]2Cc2ccccc2)N(C)O[C@H]3c2ccccc2)cc1,inactive
13,CCOC(=O)[C@@H](N)Cc1ccc(O)c(O)c1,inactive
14,C[C@H](CO)N1C[C@H](C)[C@@H](CN(C)C(=O)Nc2ccc3c(c2)OCO3)OCCCC[C@H](C)Oc2ccc(NS(=O)(=O)c3ccc(F)cc3)cc2C1=O,inactive
15,C[C@@H]1CN([C@@H](C)CO)C(=O)c2cc(NC(=O)Nc3cccc4ccccc34)ccc2O[C@H]1CN(C)Cc1ccc(Cl)c(Cl)c1,inactive
16,C[C@H]1CCCCO[C@@H](CN(C)S(=O)(=O)c2ccc(Cl)cc2)[C@@H](C)CN([C@@H](C)CO)C(=O)c2cc(NC(=O)NC3CCCCC3)ccc2O1,active
17,C[C@@H]1CCCCO[C@H](CN(C)S(=O)(=O)c2ccc(Cl)cc2)[C@@H](C)CN([C@@H](C)CO)C(=O)c2cc(NC(=O)Nc3ccc4c(c3)OCO4)ccc2O1,inactive
18,COc1ccccc1O[C@@H](C)C(=O)NN,inactive
19,CN(C)CCCN1C(=O)[C@@]2(Cc3ccccc31)c1ccccc1C(=O)N(C1CCCCC1)[C@H]2c1ccc(CO)cc1,inactive
20,C[C@@H]1CN([C@H](C)CO)C(=O)c2cccc(NC(=O)C3CC3)c2O[C@@H]1CN(C)S(=O)(=O)c1ccc(F)cc1,inactive
21,C[C@H](CO)N1C[C@H](C)[C@@H](CN(C)Cc2ccc(C(=O)Nc3ccccc3N)cc2)Oc2ccc(NS(=O)(=O)c3ccc(Cl)cc3)cc2CC1=O,inactive
22,C[C@@H]1CN([C@@H](C)CO)C(=O)Cc2cc(NC(=O)CCN3CCOCC3)ccc2O[C@H]1CN(C)S(=O)(=O)c1cn(C)cn1,inactive
23,COc1ccc(S(=O)(=O)Nc2ccc3c(c2)C(=O)N([C@H](C)CO)C[C@H](C)[C@H](CN(C)C(=O)C2CCCCC2)OCCCC[C@H](C)O3)cc1,active
